# Screening results as filed in PubChem.
# In the library only some 21% were active in any assay of this set; here they are far more common.
# Gal4-VP16 FLuc = counter-screen for ROR gamma inhibitors: Gal4-VP16 reporter. Drosophila S2 Gal4-VP16 UAS-luciferase, luminescence, 20 h. Potency, µM (titrated, usually from 53.6 µM), without a hit: top-dose activity, negative = inhibition, hits mostly inhibitors. hit rate 3.5% among 310,000. AID 2546;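 note: Gal4-VP16 expression switched on by copper sulfate through the metallothionein promoter; potency is the fitted concentration of half-maximal effect; nearly all actives have a fitted effect of over 50% in size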
# TDP1 cell CPT = growth inhibition of DT40 Tdp1-/-;hTDP1 cells with camptothecin (screen for TDP1 inhibitors) | chicken DT40 Tdp1-/-;hTDP1 cells + 20 nM CPT, ATP luminescence, 48 h | Potency, µM (doses to about 46.2 µM), inactives show at the top dose activity change, negative = growth inhibition, hits mostly inhibitors | hit rate 12% among 420,000 | AID 686979; note: potency is the fitted concentration of half-maximal effect; nearly all actives have a fitted effect of over 55% in size
#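 Chicken DT40 Tdp1-/- cells stably complemented with human TDP1 were seeded at 400 cells/well in medium containing 20 nM camptothecin, exposed to pin-transferred compounds, and grown at 37 °C for at least 48 hr. Viability was read as ATP luminescence.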
# DT40 TDP1 no CPT = qHTS for Inhibitors of human tyrosyl-DNA phosphodiesterase 1 (TDP1): qHTS in cells in absence of CPT. hit rate 15% among 420,000. Potency, µM (series often up to 46.2 µM), inactives show at the top dose activity change, negative = growth inhibition, hits mostly inhibitors. DT40 Tdp1-/- hTDP1 cells, no CPT, ATP luminescence, 48 h; note: potency is the fitted concentration of half-maximal effect; nearly all actives have a fitted effect of over 55% in size
#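 Compound effects on proliferation are scored in DT40 Tdp1-/-;hTDP1 cells in the absence of CPT. ATP levels (CellTiter-Glo luminescence) are recorded after a ≥48 hr, 37 °C incubation.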
# ELG1 repair inh = ELG1-dependent DNA repair inhibition; HEK293T ELG1-luciferase reporter, luminescence, 16 h; DNA damage induced by 5-fluorouridine; Potency, µM (doses to about 46.1 µM), without a hit: at the top dose activity change, negative = inhibition, most hits filed as inhibitors; hit rate 2.3% among 330,000; AID 504467; note: potency is the fitted concentration of half-maximal effect; nearly all actives have a fitted effect of over 55% in size
#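 Reporter activity after DNA damage by 5-fluorouridine is monitored. Compound-treated cells incubate 16 hr at 37 °C, then ONE-Glo is added for 30 min before luminescence reading.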
# IL1B secr inh = inflammasome signaling inhibition, IL-1 beta readout; THP-1 LPS/ATP IL-1B secretion, AlphaLISA, 16 h; hits give low values; AID 743279; activity change, % at 57.5 µM; hit rate 4.7% among 360,000; in the data active = activity change below about -50%; inconclusive = mostly about -30% to -49%
#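 THP-1 cells pretreated 1 hr with compounds (up to 57.5 uM final), then stimulated with LPS (250 ng/mL final) plus ATP (1.25 mM final); secreted IL-1B measured by AlphaLISA after 16 hr, decreased signal indicating inhibition.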
# RORgamma inh = ROR gamma (mouse) transcription inhibition; P51450; Drosophila S2 Gal4-RORgamma UAS-luciferase reporter, 20 h; Potency, µM (top dose mostly 53.6 µM), for inactives: top-dose activity change, negative = inhibition, most hits filed as inhibitors; hit rate 5.4% among 310,000; AID 2551; note: potency is the fitted concentration of half-maximal effect; nearly all actives have a fitted effect of over 60% in size
# Target sequence (P51450 whole entry, looked up, the tested form may be a part): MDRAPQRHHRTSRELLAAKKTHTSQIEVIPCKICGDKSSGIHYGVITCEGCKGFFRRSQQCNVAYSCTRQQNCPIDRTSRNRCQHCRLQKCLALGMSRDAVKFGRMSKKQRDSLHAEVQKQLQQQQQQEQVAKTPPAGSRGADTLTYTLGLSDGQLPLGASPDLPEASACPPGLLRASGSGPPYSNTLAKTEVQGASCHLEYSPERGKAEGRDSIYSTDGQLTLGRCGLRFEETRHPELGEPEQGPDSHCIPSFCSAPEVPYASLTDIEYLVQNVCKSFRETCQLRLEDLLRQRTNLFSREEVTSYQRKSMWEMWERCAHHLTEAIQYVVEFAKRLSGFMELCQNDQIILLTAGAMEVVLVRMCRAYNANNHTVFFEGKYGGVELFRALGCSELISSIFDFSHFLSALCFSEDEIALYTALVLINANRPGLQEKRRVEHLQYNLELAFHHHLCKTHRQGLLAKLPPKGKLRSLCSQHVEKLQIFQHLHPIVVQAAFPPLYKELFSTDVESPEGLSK
#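 Drosophila S2 cells stably expressing Gal4-DBD/mouse RORγ fusion under metallothionein promoter plus UAS-luciferase; compound 1 h, then 700 uM CuSO4 induction for 20 h at ambient temperature; inhibition read as reduced luminescence.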
# * hit, by the source's call; ? = inconclusive; . = no result given; [ ] = dose if it differs, or a comment. Unless noted, calls come from the whole dose curve; as a rule, active = well fitted curve in the direction sought with a large enough effect; inconclusive = small, poorly fitted or top-dose-only effect, or another doubt; inactive = no such curve, though single readings can be large; an effect the other way counts as inactive or inconclusive. % is set by controls: 0 for no effect and ±100 for the full control effect.
SMILES,Gal4-VP16 FLuc,TDP1 cell CPT,DT40 TDP1 no CPT,ELG1 repair inh,IL1B secr inh,RORgamma inh
Cc1nn(-c2ccccn2)c2nc(-c3cccs3)cc(C(=O)NCc3ccco3)c12,?,23µM*,23µM*,?,0,14µM*
CCC(=O)Nc1ccc(C(=O)COC(=O)c2nc3nccc(C)n3n2)cc1,.,-23%,26%,18%,10,.
COc1ccccc1OCC(=O)Nc1cc(S(=O)(=O)N2CCCCC2)ccc1N1CCCCC1,-13%,23µM*,23µM*,-17%,-1,?
COC(=O)c1cc(-c2ccc(S(=O)(=O)N3CCCCC3)cc2)c(C(F)(F)F)s1,-11%,?,23µM*,10%,9,?
CC(C)CC1C(=O)N(Cc2cn(CCC3OCCCO3)nn2)CCS(=O)(=O)N1Cc1ccc(-c2ccncc2)cc1 (configuration not stated),.,16µM*,18µM*,.,-4,.
Cc1noc(C)c1NC(=O)N(C)C[C@H]1Oc2ccc(NC(=O)C3CC3)cc2C(=O)N([C@H](C)CO)C[C@@H]1C,.,?,?,11%,10,.
CCC[C@@H]1NC(=O)[C@@H](NC(C)=O)CSSC[C@@H](C(N)=O)NC(=O)CNC(=O)[C@H](Cc2c[nH]c3ccccc23)NC(=O)[C@H](CCCN=C(N)N)NC(=O)[C@H](Cc2ccc3ccccc3c2)NC(=O)[C@H](Cc2cnc[nH]2)NC(=O)[C@H](CCCN=C(N)N)NC1=O,4%,.,.,.,.,19%
O=C(CSCc1ccccc1)N1CCN(c2ccc(F)cc2)CC1,-12%,13µM*,?,28%,?,?
COc1ccc(/C=C2\N=C3CCCCCN3C2=O)cc1,?,5%,-5%,?,-9,29%
COc1ccc(NC(=S)NCCCN2CCCC2=O)c(OC)c1,-2%[10 µM],20%,18%,10%,-5,11%
CCOc1ccc(NC(=O)C2CCCN(c3nn4cc(-c5ccc(OC)cc5)nc4s3)C2)cc1 (configuration not stated),.,?,10µM*,.,.,.
CCOC(=O)C1CCN(c2cc3c(cc2NC(=O)c2ccccc2F)n(C)c(=O)n3C)CC1,6%,-24%,-15%,?,56,-16%
CCCCOc1ccc(/C=C/C(=O)Nc2ccc([N+](=O)[O-])cc2C)cc1,-9%,?,?,?,6,32%
COc1ccccc1N(C(=O)c1cncc(Br)c1)c1nc(-c2ccc(C)cc2)cs1,-3%,21µM*,18µM*,4%,4,5%
CCn1cc(C(=O)NCc2ccc(Cl)cc2)c(=O)c2cc(S(=O)(=O)N3CCc4ccccc4C3)ccc21,.,-16%,?,.,.,.
COc1ccc(CCC(=O)NCc2nc3cccnc3n2Cc2ccc(OC)cc2)cc1,.,-9%,-15%,.,.,.
Cc1cc(C)n(C(=O)CCCn2nc(C)c([N+](=O)[O-])c2C)n1,-2%,-7%,15%,19%,-16,35%
COC(=O)[C@H](Cc1ccccc1)NC(=O)O[C@@H]1C(=O)c2ccc(OC)cc2O[C@H]1c1cccc(C(F)(F)F)c1,-6%,.,.,.,.,-11%
Cc1ccc(C)c(NC2=C(Cl)C(=O)OC2OC(=O)c2ccco2)c1 (configuration not stated),?,23µM*,23µM*,8%,-90*,11µM*
CCOC(=O)Cc1nnc(NC(=O)C(CC)Sc2nc(C)cc(=O)[nH]2)s1 (configuration not stated),-2%,?,16µM*,9%,5,-2%
COc1ccccc1N1CCN(C(=O)COc2cc(C)cc3oc(=O)cc(C)c23)CC1,-6%,16µM*,21µM*,?,-8,27%
CCCCCC/C=C/c1ccc(OC)c(C2C3C=CCC(C)C3C(=O)N2Cc2ccccc2)c1 (configuration not stated),4%,.,.,.,.,-8%
CCC1CCCCN1Cc1nc2c(c(=O)n(C)c(=O)n2C)n1CCC(C)C (configuration not stated),-1%,16µM*,15µM*,4%,20,?
COc1ccc(NS(=O)(=O)c2ccc3c(c2)CCN3C(=O)C2CC2)cc1OC,.,8.2µM*,5.2µM*,.,.,.
COc1ccc(CN2CCCN(S(=O)(=O)c3ccc(Br)cc3)CC2)cc1,-7%,?,18µM*,?,-71*,7%
Cc1ccc(-c2nc3cccc(C)n3c2Nc2ccc3c(c2)OCO3)o1,.,23µM*,?,.,.,.
O=C(Nc1ccc(N2CCOCC2)c(Cl)c1)c1cccnc1,17%,-26%,-7%,25%,-15,12%
O=c1ccc2cc(S(=O)(=O)N3CCN(c4ccc(Cl)cc4)CC3)ccc2o1,5%,-1%,-18%,-2%,23,4%
Cc1cc(C(C)(C)C)ccc1OCCCCN1CCCC1,?,?,?,12%,-11,93%
